Consider nine molecules from PubChem BioAssay (NCATS).

Assay [1] in a line: Cellular Toxicity (caspase-3) Hek293 (AID 664).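 Note: cells exposed to compound for 16 h at 37 °C before readout.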 The following applies: HEK293 caspase-3 activation, DMSO = 0%, 100 µM tamoxifen = 100%; at 92.2 µM (top of the series). An outline of the steps: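 qHTS, HEK293 (human embryonic kidney), 16 h cpd exposure in complete medium. Caspase-3/7 activation = luminescence increase; normalized to DMSO/100 uM tamoxifen; Hill-fit AC50.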
Assay [2] in a line: Cell Viability - LYMP1-002 - Assay at 16 hr (AID 948).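 Note: 0% = DMSO alone and full effect = 92 µM tetraoctylammonium bromide.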 A digest of the protocol:
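ATP luminescence (CellTiter-Glo) was measured after 16 hr compound exposure at 37 C of 2500 lymphoblastoid LYMP1-002 cells per well. Concentration-response curves were fitted with the Hill equation to give AC50.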

The nature of assay [3]: MultiTox-Fluor Cytotoxicity Assay - LYMP1-002 - Live Cells (AID 955).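 Note: cells exposed to compound for 16 hours; % is set by controls: 0 for no effect and ±100 for the full control effect.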 A digest of the protocol:
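Cells were seeded at 2500 per well and incubated 5 hr. Compounds were then added for 16 hr at 37 C, followed by MultiTox-Fluor reagent for 60 min at room temperature and fluorescence reading of viable-cell protease signal.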

Assay [4] can be described thus: Cell Viability - LYMP2-013 (AID 970).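 Note: 0% = DMSO only and full inhibition = tetraoctylammonium bromide control; nearly all actives have a fitted effect of over 55% in size.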 An outline of the steps: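 Cytotoxicity is scored as a concentration-dependent drop in intracellular ATP in human lymphoblastoid cells after 24 hr compound exposure at 37 C. ATP is quantified by luciferase luminescence, and AC50 values come from Hill-equation modeling.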
Assay [5] in a line: Cell Viability - LYMP2-007 (AID 979).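 Note: cells exposed to compound for 24 h before reading; 0% = DMSO only and the negative end = 92 µM tetraoctylammonium bromide; nearly all actives have a fitted effect of over 60% in size.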 An outline of the steps:
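Cells are seeded at 2500 per well and rested 5 hr. Compounds are then added over a concentration series for 24 hr at 37 C. CellTiter-Glo is added for 30 min at room temperature before luminescence reading.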

A short description of assay [6]: Cell Viability - LYMP2-020 (AID 986).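 Note: plate controls were DMSO only for no effect and tetraoctylammonium bromide at 92 µM for full effect; nearly all actives have a fitted effect of over 55% in size.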 An outline of the steps: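 Seed 2500 cells per well and incubate 5 hr at 37 C. Add compounds at a concentration series and incubate 24 hr at 37 C. Add CellTiter-Glo, wait 30 min at RT, read luminescence, and fit a Hill curve for AC50.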
Assay [7] in a line: Cell Viability - LYMP1-002 - Assay at 40 hr (AID 994).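 Note: 0% = DMSO only and full inhibition = 92 µM tetraoctylammonium bromide; nearly all actives have a fitted effect of over 60% in size.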 A digest of the protocol: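 Cells are plated at 2500 per well and rested 5 hr at 37 C. Compounds are added and incubated 40 hr at 37 C. CellTiter-Glo reagent is added for 30 min at room temperature before luminescence is read.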
In assay [8] the target is Estrogen receptor (Homo sapiens) (UniProt P03372). The experiment in a line: qHTS assay for small molecule antagonists of estrogen receptor alpha signaling (AID 588513; active = well fitted curve in the direction sought with a large enough effect in the signal ratio, with a control signal flat, not every such curve was filed as active; the % refers to the signal ratio; note: % is set by controls: 0 for no effect and ±100 for the full control effect). A digest of the protocol: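 Antagonist mode: inhibition of 0.5 nM 17-beta-estradiol-driven beta-lactamase reporter in HEK 293 ER-alpha-UAS-bla cells, 18 h at 37C, CCF4 readout after 2 h at RT. Normalised to estradiol and DMSO; titration fitted to Hill.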

Assay [9] has the same target. The experiment in a line: qHTS assay for small molecule agonists of estrogen receptor alpha signaling (AID 588514; calls by dose curve;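 note: 0% = vehicle only and 100% = reference agonist; nearly all actives have a fitted effect of over 70% in size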). A digest of the protocol: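 Efficacy is expressed against 20 nM 17-beta-estradiol (100%) and DMSO basal (0%); EC50 from Hill equation. Assay: beta-lactamase reporter in ER-alpha-UAS-bla HEK 293 cells, 18 h compound incubation, CCF4 detection.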
Assay [10] deals with Glucocorticoid receptor (Homo sapiens) (UniProt P04150). The experiment in a line: qHTS assay for small molecule antagonists of glucocorticoid receptor signaling (AID 588533; active = well fitted inhibition curve with a large enough effect in the signal ratio, with a control signal flat, not every such curve was filed as active; the % refers to the signal ratio;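 note: cells stimulated with 2 nM dexamethasone as agonist; % is set by controls: 0 for no effect and ±100 for the full control effect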). A digest of the protocol:
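Antagonist-mode qHTS: compound titrations added to GRE-bla HeLa cells, then dexamethasone 2 nM final; 18 h, 37 C. CCF4 FRET fluorescence normalized to dexamethasone and DMSO; IC50 from Hill fit.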

Assay [11] can be described thus: qHTS assay for cell viability of HEK293 cells (AID 743288). Note: % is set by controls: 0 for no effect and ±100 for the full control effect; nearly all actives have a fitted effect of over 50% in size. The following applies: ATP luminescence (CellTiter-Glo), 18 h; max response: stronger effect = lower value. A digest of the protocol:
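Readout is luciferase-coupled ATP content (CellTiter-Glo luminescence, 30 min room temperature) as a measure of metabolically competent cells. Parental HEK293 cells were plated 5 h or more before compound addition, then treated 18 h at 37 C.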

The target in assay [12] is Mitogen-activated protein kinase 10 (Mus musculus) (UniProt Q61831). Put plainly: JNK3 AlphaScreen Assay (AID 530; active = well fitted curve in either direction with a large enough effect, not every such curve was filed as active;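 note: kinase came from lysate of stimulated human HepG2 cells; signal reports phosphorylation of biotinylated GST-cJun 1-79 at Ser73 with 10 µM ATP; % is set by controls: 0 for no effect and ±100 for the full control effect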). A digest of the protocol: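 qHTS titrations with 15 min compound pre-incubation before adding ATP (10 uM final). Read-out: AlphaScreen of Ser73-phosphorylated biotin-GST-cJun using HepG2 lysate JNK3 activated by IL-1β and TNFα.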
Assay [13] is described as follows: qHTS assay for small molecule antagonists of peroxisome proliferator-activated receptor delta signaling (AID 588535; active = well fitted inhibition curve with a large enough effect in the signal ratio, with a control signal flat, not every such curve was filed as active; the % refers to the signal ratio;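 for max response: cells co-treated with a PPAR-delta agonist as stimulator during compound exposure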). The note with it: HEK293T PPARd-UAS-bla, beta-lactamase FRET ratio, 18 h; 460 nm channel. A digest of the protocol:
(§1)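 Titrations were run on PPAR-delta-UAS-bla HEK293T cells in charcoal/dextran-stripped serum, incubated 18 h at 37 C. CCF4 fluorescence (460/530 nm) after 2 h RT; Hill equation yields IC50 and maximal response.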

Assay [14] has as its target Peroxisome proliferator-activated receptor delta (Homo sapiens) (UniProt Q03181). Described as above. An outline of the steps: as §1
The target of assay [15] is Peroxisome proliferator-activated receptor gamma (Homo sapiens) (UniProt P37231). The experiment in a line: qHTS assay for small molecule agonists of peroxisome proliferator-activated receptor gamma signaling (AID 588536; active = well fitted curve in the direction sought with a large enough effect in the signal ratio, with a control signal flat, not every such curve was filed as active; the % refers to the signal ratio;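 note: 0% = DMSO basal wells and 100% = rosiglitazone at 2 µM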). An outline of the steps: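 Cells were plated and held 6–6.5 h at 37 C, then compounds were added as a titration series. After a further 16 h, CCF4 dye was loaded for 2 h at room temperature and emission at 460/530 nm recorded.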

Assay [16] in a line: Cell Viability - LYMP2-005 (AID 967).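 Note: plate controls were DMSO only for no effect and 92 µM tetraoctylammonium bromide control for full effect.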 An outline of the steps:
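LYMP2-005 human lymphoblastoid cells (2500/well) were treated with compounds for 24 h at 37 C. Intracellular ATP was then measured by CellTiter-Glo luminescence after 30 min at room temperature. AC50 values came from Hill-equation fits of qHTS concentration-response data.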

Assay [17] can be described thus: Cell Viability - LYMP2-012 (AID 982).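 Note: cellular ATP by luciferase luminescence where a drop means cytotoxicity; cells exposed to compound for one day before reading; 0% = DMSO only and full loss = 92 µM tetraoctylammonium bromide; nearly all actives have a fitted effect of over 55% in size.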
Assay [18] in a line: Cell Viability - LYMP2-006 (AID 978). Note: % is set by controls: 0 for no effect and ±100 for the full control effect; nearly all actives have a fitted effect of over 60% in size. A digest of the protocol: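 Potency values are Hill-fit AC50s for decreases in intracellular ATP (CellTiter-Glo luminescence). LYMP2-006 lymphoblastoid cells, 2500 per well, were exposed to compound in complete culture medium for 24 hr at 37 C.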
The nature of assay [19]: qHTS assay to identify small molecules that stimulate interleukin-8 (IL-8) secretion (AID 651758; active = well fitted activation curve with a large enough effect in the signal ratio; the % refers to the signal ratio; note: 0% is about no effect). An outline of the steps: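 Secreted IL-8 measured homogeneously by TR-FRET (two labelled anti-IL-8 antibodies, 1-3 h at room temperature) after a 16 h, 37 C compound treatment of THP-1 cells at 2000 cells/well.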
Assay [20] concerns the target Peroxisome proliferator-activated receptor gamma (Homo sapiens) (UniProt P37231). Put plainly: qHTS assay for small molecule antagonists of peroxisome proliferator-activated receptor gamma signaling (AID 588537; active = well fitted inhibition curve with a large enough effect in the signal ratio, with a control signal flat, not every such curve was filed as active; the % refers to the signal ratio;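 note: reporter cells co-stimulated with 50 nM rosiglitazone agonist during compound treatment; % of control where 0% means no effect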). A digest of the protocol: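 Antagonist-mode β-lactamase reporter screen run as a titration series. HEK293 PPARγ-UAS-bla cells are stimulated with rosiglitazone (50 nM final) for 16 h, then CCF4 is read at 460/530 nm. Data are scaled between DMSO and rosiglitazone and fitted to the Hill equation.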

Several values for one entry are separate records, joined by “and”; a condition that tells them apart may be missing. Identical values can stand only once. Results filed as inconclusive are left out. Activity calls are given as the source filed them. Unless noted, calls come from the whole dose curve; as a rule, active = well fitted curve in the direction sought with a large enough effect; inconclusive = small, poorly fitted or top-dose-only effect, or another doubt; inactive = no such curve, though single readings can be large; an effect the other way counts as inactive or inconclusive.

Sequence of Peroxisome proliferator-activated receptor delta (Homo sapiens) (Q03181 whole entry, looked up): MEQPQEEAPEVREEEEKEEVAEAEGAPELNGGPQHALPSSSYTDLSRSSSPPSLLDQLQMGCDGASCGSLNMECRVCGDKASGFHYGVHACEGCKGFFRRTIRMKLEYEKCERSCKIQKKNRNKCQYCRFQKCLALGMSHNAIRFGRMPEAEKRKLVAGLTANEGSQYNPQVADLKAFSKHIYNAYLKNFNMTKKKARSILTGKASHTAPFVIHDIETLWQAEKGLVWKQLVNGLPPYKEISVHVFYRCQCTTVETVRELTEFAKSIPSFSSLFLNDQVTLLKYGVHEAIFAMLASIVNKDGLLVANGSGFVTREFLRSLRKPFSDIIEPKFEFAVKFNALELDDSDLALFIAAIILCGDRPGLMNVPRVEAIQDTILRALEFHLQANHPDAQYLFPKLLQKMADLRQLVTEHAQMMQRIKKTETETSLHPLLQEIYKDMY
Sequence of Estrogen receptor (Homo sapiens) (P03372 whole entry, looked up): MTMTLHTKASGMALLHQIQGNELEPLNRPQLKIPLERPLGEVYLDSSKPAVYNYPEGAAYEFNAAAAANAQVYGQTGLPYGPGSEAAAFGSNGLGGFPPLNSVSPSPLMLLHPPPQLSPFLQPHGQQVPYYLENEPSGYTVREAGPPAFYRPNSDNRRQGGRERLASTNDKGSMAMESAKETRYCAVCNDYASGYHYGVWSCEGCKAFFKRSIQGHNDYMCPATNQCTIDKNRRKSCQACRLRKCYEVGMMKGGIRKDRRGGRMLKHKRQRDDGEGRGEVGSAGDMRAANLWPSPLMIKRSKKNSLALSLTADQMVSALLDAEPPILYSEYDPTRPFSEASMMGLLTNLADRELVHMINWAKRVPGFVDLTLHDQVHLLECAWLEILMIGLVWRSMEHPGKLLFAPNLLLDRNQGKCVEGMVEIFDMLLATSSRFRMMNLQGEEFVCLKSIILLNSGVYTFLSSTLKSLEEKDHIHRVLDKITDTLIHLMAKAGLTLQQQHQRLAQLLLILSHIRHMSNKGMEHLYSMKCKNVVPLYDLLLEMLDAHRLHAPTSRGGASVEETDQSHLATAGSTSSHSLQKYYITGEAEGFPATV
Sequence of Peroxisome proliferator-activated receptor gamma (Homo sapiens) (P37231 whole entry, looked up): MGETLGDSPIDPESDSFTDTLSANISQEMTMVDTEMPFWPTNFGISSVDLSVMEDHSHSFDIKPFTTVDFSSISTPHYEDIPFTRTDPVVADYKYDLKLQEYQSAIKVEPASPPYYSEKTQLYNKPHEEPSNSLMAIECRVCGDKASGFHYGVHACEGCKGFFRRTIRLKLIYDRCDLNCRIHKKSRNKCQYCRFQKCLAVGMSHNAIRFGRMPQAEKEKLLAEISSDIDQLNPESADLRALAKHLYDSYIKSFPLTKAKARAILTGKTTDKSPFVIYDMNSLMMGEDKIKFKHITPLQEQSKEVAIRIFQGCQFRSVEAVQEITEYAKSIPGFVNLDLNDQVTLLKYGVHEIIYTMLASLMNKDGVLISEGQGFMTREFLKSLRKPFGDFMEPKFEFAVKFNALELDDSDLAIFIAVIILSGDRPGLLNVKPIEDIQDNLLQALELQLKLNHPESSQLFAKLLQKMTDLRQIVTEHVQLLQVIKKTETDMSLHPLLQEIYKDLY
Sequence of Glucocorticoid receptor (Homo sapiens) (P04150 whole entry, looked up): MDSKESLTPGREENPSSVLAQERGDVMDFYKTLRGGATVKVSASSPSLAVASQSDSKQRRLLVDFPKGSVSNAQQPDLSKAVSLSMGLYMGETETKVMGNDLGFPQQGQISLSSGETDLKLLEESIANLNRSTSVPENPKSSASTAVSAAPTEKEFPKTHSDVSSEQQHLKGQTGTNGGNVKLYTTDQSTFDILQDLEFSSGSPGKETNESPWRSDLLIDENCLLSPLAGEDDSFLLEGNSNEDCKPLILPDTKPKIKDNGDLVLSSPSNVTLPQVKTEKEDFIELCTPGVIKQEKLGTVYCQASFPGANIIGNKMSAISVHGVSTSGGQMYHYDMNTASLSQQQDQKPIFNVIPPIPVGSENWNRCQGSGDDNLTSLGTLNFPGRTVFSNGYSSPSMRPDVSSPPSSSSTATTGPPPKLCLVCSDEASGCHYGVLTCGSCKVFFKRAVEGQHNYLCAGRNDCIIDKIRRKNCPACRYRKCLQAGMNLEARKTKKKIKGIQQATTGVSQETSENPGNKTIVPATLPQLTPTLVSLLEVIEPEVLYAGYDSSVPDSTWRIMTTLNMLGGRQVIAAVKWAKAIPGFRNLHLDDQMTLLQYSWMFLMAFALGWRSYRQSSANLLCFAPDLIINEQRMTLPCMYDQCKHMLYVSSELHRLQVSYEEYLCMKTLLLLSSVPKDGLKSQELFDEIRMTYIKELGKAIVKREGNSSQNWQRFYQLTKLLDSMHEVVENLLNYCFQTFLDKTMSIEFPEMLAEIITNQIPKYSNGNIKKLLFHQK

`O=[N+]([O-])c1ccccc1Nc1ccccc1`: the caspase-3 activation in assay [1] was -0.0405% (inactive). Besides, the Potency entry in assay [2], in assay [4], in [5], in assay [6], in assay [7] and in assay [9] was “inactive” throughout. The Potency entry in [10] is “inactive”. Further, the molecule was classed as inactive in [3] and in assay [8]. In addition, the max response in [11] was -4.25% (inactive).
For `COc1ccc(C)cc1N`, the Potency result in assay [12], in assay [4], in assay [5], in assay [6], in assay [7] and in [9] was “inactive” throughout. In assay [10], the Potency result is “inactive”. In addition, the caspase-3 activation in assay [1] was 0.602% (inactive). Moreover, the molecule was called inactive in assay [3], in [8], in assay [14] and in assay [15]. For the same molecule, the max response in assay [13] was 4.23%.
As to `CC(=O)c1ccc(Cl)c(Cl)c1Cl`, the caspase-3 activation in assay [1] is 0.887% (inactive). Further, the Potency entry in assay [2], in assay [16], in assay [5], in assay [17], in assay [6] and in assay [7] was “inactive” in each case. The Potency result in assay [9] and in [10] was “inactive” each time. For the same molecule, the outcome in assay [3], in assay [8] and in assay [15] was inactive. Besides, the max response in assay [11] is 4.03% (inactive).
Turning to `CCC(Cl)CC(Cl)C(Cl)C(Cl)C(Cl)C(C)Cl` (stereo not given), the Potency entry in [2], in [16], in assay [4], in assay [18], in assay [17] and in assay [6] was “inactive” throughout. Moreover, the Potency result in assay [9] and in assay [19] was “inactive” each time. In addition, the result in [8] and in assay [14] was inactive. The max response in [13] was -12%; in [11], 0.239% (inactive).
`CCCCC(CC)COC(=O)COc1ccc(Cl)cc1Cl` (stereo not given): the caspase-3 activation in assay [1] was 1.58% (inactive). The Potency entry in assay [2], in assay [4], in assay [5], in assay [17], in assay [9] and in assay [10] was “inactive” each time. In addition, the molecule was called inactive in [3] and in assay [8]. Also, in assay [11], the max response is -3.29% (inactive) and 2.38% (inactive).
As to `C=Cc1cccc(C)c1`, the result in [3], in assay [8] and in assay [14] was inactive. The Potency result in assay [16], in assay [4], in assay [18], in [5], in assay [17] and in assay [9] was “inactive” in each case. Moreover, the Potency entry in [10], in assay [20] and in [19] was “inactive” in each case. In assay [13], the max response was -23.4%.
Regarding `Oc1c(Cl)cc(Cl)c(Cl)c1Cl`, the Potency entry in [12], in [16], in [4], in assay [5], in assay [17] and in assay [6] was “inactive” in each case. Also, the Potency result in [10] was “inactive”. Also, the molecule was classed as inactive in [3] and in [14]. Also, the max response in assay [13] was determined as 22.5%.
With `Cc1ccc(N)cc1[N+](=O)[O-]`, the Potency result in assay [12], in assay [2], in assay [16], in [4], in assay [18] and in [5] was “inactive” throughout. The Potency entry in assay [6], in [7], in assay [10] and in assay [20] was “inactive” each time. Also, the caspase-3 activation in [1] is -1.57% (inactive). Further, the max response was 35.9% in [13] and 4.69% (inactive) in [11]. In assay [14], the outcome was inactive.
With `Cc1ccc2ccc3cccc4ccc1c2c34`, the caspase-3 activation in assay [1] was 0.114% (inactive). Further, the Potency result in assay [2], in [4], in assay [18], in assay [17], in [6] and in [7] was “inactive” throughout. The Potency result in [9], in [10] and in assay [20] was “inactive” each time. Besides, the molecule was called inactive in assay [3], in [8] and in assay [14]. For the same molecule, the max response in assay [13] stood at 18.4%.
